Test results taken from the supplement of paper PMC10849652.
About 8,800 targets were measured; listed, in parts, are those with a hit and a random draw of the rest. About 0.5% of all pairs of compound and target were hits.

How the values were obtained:
Test in all cases: log2 fold change, soluble protein after heating vs DMSO (PISA); higher = thermal stabilisation; K562 lysate, 10 uM; active = over 0.2 and 3.5 SD of the protein, either way, in both replicates (recomputed)
[1] = compound: CN1CC[C@H](c2c(O)cc(O)c3c(=O)cc(-c4ccccc4Cl)oc23)[C@H](O)C1 [alvocidib]
Outline: (§1)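 Dounce homogenisation of K562 pellets in PBS pH 7.4 with 1 mM MgCl2 produced a crude extract, used at 1 mg/mL protein. Exposure to 10 μM compound lasted 30 min, and aliquots were then heated for 3 min across 48°C-58°C, pooled and brought to 0.5% NP-40 at 4°C. The supernatant after 21,000xg for 90 min was quantified by TMTpro 16plex LC-MS/MS with channel sums equalised. Duplicate values are given as log-two fold change in thermal stability relative to solvent controls.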

[2] = compound: CN1CCc2c(c3ccccc3n2Cc2ccc(C(=O)NO)cc2)C1 [Tubastatin A]
Outline: as §1

[3] = compound: CNC(=O)C1=CC=CC=C1NC2=NC(=NC=C2Cl)NC3=C(C=C(C=C3)N4CCOCC4)OC
Outline: as §1

[4] = compound: CNC(=O)c1ccc(Nc2ncc(C(F)(F)F)c(NCc3nccnc3N(C)S(C)(=O)=O)n2)cc1 [defactinib]
Outline: as §1

[5] = compound: CNc1nc(-c2ccc3c(N)n[nH]c3c2)cc(N2C[C@@H](C(=O)NC3CCCCC3)CC[C@H]2C)n1
Outline: as §1

[6] = compound: COC(=O)N[C@@H](C)CNc1nccc(-c2cn(C(C)C)nc2-c2cc(Cl)cc(NS(C)(=O)=O)c2F)n1 [encorafenib]
Outline: as §1

[7] = compound: COC(=O)[C@H](CCSC)NC(=O)C1=C(C=C(C=C1)NC[C@H](CS)N)C2=CC=CC=C2
Outline: as §1

[8] = compound: COc1cc(Nc2ncc3c(n2)-c2ccc(Cl)cc2C(c2c(F)cccc2OC)=NC3)ccc1C(=O)O [alisertib]
Outline: as §1

[9] = compound: COc1cc2nc(-c3cc(F)ccc3O)nc(N[C@@H]3CNC[C@H]3C(C)(C)O)c2cc1OC
Outline: as §1

[10] = compound: COc1cc2ncnc(Nc3ccc(F)c(Cl)c3)c2cc1OCCCN1CCOCC1 [gefitinib]
Outline: as §1

[11] = compound: CS(=O)(=O)CCNCc1ccc(-c2ccc3ncnc(Nc4ccc(OCc5cccc(F)c5)c(Cl)c4)c3c2)o1 [lapatinib]
Outline: as §1

[12] = compound: CS(=O)(=O)N1CCN(Cc2cc3nc(-c4cccc5[nH]ncc45)nc(N4CCOCC4)c3s2)CC1 [pictilisib]
Outline: as §1

[13] = compound: C[C@@H](Oc1cc(-c2cnn(C3CCNCC3)c2)cnc1N)c1c(Cl)ccc(F)c1Cl [crizotinib]
Outline: as §1

[14] = compound: C[C@H](C1=CC=C(C=C1)C(=O)NC2=C3C=CNC3=NC=C2)N
Outline: as §1

[15] = compound: C[C@H](Nc1ncnc2nc[nH]c12)c1cc2cccc(Cl)c2c(=O)n1-c1ccccc1 [duvelisib]
Outline: as §1

[16] = compound: Cc1cc(Nc2cc(CN3CCOCC3)c3nc(C)c(Cc4ccc(Cl)cc4F)n3n2)n[nH]1 [gandotinib]
Outline: as §1

[17] = compound: Cc1cc(Nc2cc(N3CCN(C)CC3)nc(Sc3ccc(NC(=O)C4CC4)cc3)n2)n[nH]1 [tozasertib]
Outline: as §1

[18] = compound: Cc1ccc(-n2nc(C(C)(C)C)cc2NC(=O)Nc2ccc(OCCN3CCOCC3)c3ccccc23)cc1 [doramapimod]
Outline: as §1

[19] = compound: Cc1ccc(NC(=O)c2ccc(CN3CC[C@H](N(C)C)C3)c(C(F)(F)F)c2)cc1Nc1nccc(-c2cncnc2)n1 [bafetinib]
Outline: as §1

[20] = compound: Cc1cccc(CC(=O)N2CCc3c2ccc(-c2cn(C)c4ncnc(N)c24)c3F)n1
Outline: as §1

Measured: log2 fold change

PRKACB isoform 2 (UniProt P22694)
active: [9] 0.51
inactive: [1] 0.006 | [2] 0.003 | [3] 0.011 | [4] 0.117 | [5] 0.118 | [6] -0.018 | [7] -0.05 | [8] 0 | [10] 0.006 | [11] -0.063 | [12] -0.042 | [13] -0.018 | [14] 0.141 | [15] 0.024 | [16] -0.071 | [17] -0.001 | [18] -0.023 | [19] -0.04 | [20] -0.131

PTPN2 (UniProt P17706)
Sequence of UniProt P17706 (P17706 whole entry, looked up): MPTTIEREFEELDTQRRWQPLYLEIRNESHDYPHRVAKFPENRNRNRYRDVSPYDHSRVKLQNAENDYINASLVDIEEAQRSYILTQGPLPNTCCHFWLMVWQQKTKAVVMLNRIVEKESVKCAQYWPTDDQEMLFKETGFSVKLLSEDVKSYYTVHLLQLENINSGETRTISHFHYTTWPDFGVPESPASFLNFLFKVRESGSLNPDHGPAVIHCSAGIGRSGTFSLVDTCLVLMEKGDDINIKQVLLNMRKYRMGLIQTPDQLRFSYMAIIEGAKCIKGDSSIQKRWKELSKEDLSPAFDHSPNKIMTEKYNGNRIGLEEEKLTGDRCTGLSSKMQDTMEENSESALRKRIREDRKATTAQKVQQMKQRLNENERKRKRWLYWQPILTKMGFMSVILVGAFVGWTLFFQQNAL
inactive: [1] -0.036 | [2] -0.115 | [3] 0.049 | [4] -0.008 | [5] 0.005 | [6] -0.035 | [7] 0.053 | [8] 0.052 | [9] -0.006 | [10] -0.006 | [11] -0.016 | [12] -0.01 | [13] -0.074 | [14] -0.084 | [15] -0.042 | [16] -0.013 | [17] -0.037 | [18] -0.012 | [19] -0.077 | [20] 0.071

PRKCB isoform 2 (UniProt P05771)
inactive: [1] -0.004 | [2] 0.054 | [3] -0.029 | [4] -0.019 | [5] 0.03 | [6] 0.057 | [7] -0.203 | [8] 0.039 | [9] 0.148 | [10] 0.008 | [11] -0.001 | [12] 0.003 | [13] 0.036 | [14] -0.012 | [15] 0.033 | [16] -0.122 | [17] 0.035 | [18] 0.009 | [19] -0.01 | [20] 0.021

PTGES2 (UniProt Q9H7Z7)
Sequence of UniProt Q9H7Z7 (Q9H7Z7 whole entry, looked up): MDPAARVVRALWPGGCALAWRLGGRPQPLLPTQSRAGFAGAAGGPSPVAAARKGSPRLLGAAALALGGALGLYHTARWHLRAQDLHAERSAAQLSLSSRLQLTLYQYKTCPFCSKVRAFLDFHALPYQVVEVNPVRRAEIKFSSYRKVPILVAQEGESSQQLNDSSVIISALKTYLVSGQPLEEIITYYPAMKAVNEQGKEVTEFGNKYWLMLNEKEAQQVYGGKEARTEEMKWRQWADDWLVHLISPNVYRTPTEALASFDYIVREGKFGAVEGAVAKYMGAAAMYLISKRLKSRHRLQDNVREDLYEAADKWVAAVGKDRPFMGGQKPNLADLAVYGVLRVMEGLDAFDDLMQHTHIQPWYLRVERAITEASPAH
inactive: [1] 0.015 | [2] -0.169 | [3] 0.122 | [4] -0.075 | [5] 0.322 | [6] -0.127 | [7] 0.098 | [8] -0.026 | [9] -0.248 | [10] 0.245 | [12] 0.153 | [13] -0.052 | [14] -0.013 | [15] 0.029 | [16] 0.236 | [17] 0.329 | [18] 0.341 | [19] 0.176 | [20] 0.009
active: [11] 0.637

PRC1 (UniProt O43663)
inactive: [1] 0.002 | [2] -0.157 | [3] 0.043 | [4] -0.012 | [5] 0.012 | [6] 0.031 | [8] 0.045 | [9] -0.032 | [10] 0.049 | [11] -0.014 | [12] -0.007 | [13] -0.109 | [14] 0.023 | [15] 0.059 | [16] -0.003 | [17] 0.017 | [18] 0.004 | [19] -0.079 | [20] 0.025
active: [7] 0.255

PIP4K2A (UniProt P48426)
Sequence of UniProt P48426 (P48426 whole entry, looked up): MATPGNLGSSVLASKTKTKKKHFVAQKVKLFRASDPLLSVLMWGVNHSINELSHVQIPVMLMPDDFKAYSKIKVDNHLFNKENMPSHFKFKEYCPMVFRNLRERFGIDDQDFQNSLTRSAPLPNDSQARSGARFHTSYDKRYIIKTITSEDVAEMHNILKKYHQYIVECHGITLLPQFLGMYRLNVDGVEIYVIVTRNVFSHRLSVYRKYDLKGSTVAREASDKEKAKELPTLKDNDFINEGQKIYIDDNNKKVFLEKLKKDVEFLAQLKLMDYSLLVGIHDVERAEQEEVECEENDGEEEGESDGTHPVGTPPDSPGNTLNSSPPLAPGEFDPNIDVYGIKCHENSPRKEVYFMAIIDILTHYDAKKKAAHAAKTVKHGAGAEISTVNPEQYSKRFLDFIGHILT
inactive: [2] -0.048 | [3] 0.006 | [4] 0.065 | [5] -0.035 | [6] 0.141 | [7] -0.071 | [8] 0.01 | [9] 0.005 | [10] 0.037 | [11] -0.04 | [12] 0.032 | [13] 0.019 | [14] -0.089 | [15] 0.05 | [16] 0.109 | [17] 0.014 | [18] -0.035 | [20] 0.005
active: [1] 0.279 | [19] 0.301

PRIM2 (UniProt P49643)
Sequence of UniProt P49643 (P49643 whole entry, looked up): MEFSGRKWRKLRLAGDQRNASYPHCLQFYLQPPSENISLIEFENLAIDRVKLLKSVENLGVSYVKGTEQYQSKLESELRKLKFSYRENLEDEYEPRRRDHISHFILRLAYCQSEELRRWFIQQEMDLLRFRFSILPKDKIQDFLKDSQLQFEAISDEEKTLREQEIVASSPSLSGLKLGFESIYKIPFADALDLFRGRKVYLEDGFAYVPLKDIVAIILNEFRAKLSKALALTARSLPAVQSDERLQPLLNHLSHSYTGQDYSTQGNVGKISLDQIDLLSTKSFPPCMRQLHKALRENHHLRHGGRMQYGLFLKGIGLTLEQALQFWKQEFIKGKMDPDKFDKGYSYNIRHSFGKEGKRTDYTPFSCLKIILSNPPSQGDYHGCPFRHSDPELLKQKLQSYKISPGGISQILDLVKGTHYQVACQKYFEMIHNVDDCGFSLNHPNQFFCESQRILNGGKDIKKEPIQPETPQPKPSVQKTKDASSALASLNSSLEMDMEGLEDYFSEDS
inactive: [1] -0.008 | [2] -0.138 | [3] 0.033 | [4] -0.01 | [5] 0.009 | [6] -0.002 | [7] 0.035 | [8] -0.017 | [9] -0.009 | [10] 0.01 | [11] 0.045 | [12] -0.025 | [13] -0.017 | [14] 0.007 | [15] -0.002 | [16] -0.056 | [17] -0.04 | [18] 0.028 | [19] -0.1 | [20] 0.004

PDCD6IP (UniProt Q8WUM4)
inactive: [1] 0.05 | [2] 0 | [3] -0.002 | [4] -0.021 | [5] -0.042 | [6] -0.1 | [7] 0.143 | [8] -0.039 | [9] 0.013 | [10] -0.001 | [11] -0.006 | [12] -0.032 | [13] -0.103 | [14] -0.106 | [15] 0.004 | [16] -0.012 | [17] 0.033 | [18] 0.034 | [19] -0.053 | [20] 0.012

PRAME (UniProt P78395)
inactive: [1] 0.034 | [2] -0.111 | [3] 0.024 | [4] 0.006 | [5] -0.006 | [6] -0.001 | [7] 0.13 | [8] 0.014 | [9] 0.009 | [10] -0.007 | [11] -0.012 | [12] -0.008 | [13] -0.08 | [14] -0.015 | [15] 0.005 | [16] -0.037 | [17] -0.013 | [18] 0.007 | [19] -0.062 | [20] 0.056

PCBP2 isoform 8 (UniProt Q15366)
Sequence of UniProt Q15366 (Q15366 whole entry, looked up): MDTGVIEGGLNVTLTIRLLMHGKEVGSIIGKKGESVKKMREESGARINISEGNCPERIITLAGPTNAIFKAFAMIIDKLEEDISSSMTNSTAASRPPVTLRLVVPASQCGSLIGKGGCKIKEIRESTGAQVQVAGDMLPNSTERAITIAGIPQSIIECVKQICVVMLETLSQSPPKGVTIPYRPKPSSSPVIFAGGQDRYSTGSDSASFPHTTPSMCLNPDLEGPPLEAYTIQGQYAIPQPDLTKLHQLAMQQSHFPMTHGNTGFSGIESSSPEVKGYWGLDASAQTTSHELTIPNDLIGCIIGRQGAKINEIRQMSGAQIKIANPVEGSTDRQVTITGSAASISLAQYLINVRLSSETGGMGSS
inactive: [1] -0.01 | [2] -0.133 | [3] 0.022 | [4] 0 | [5] 0.079 | [6] 0.053 | [7] 0.108 | [8] -0.013 | [9] -0.085 | [10] -0.122 | [11] 0.022 | [12] -0.013 | [13] 0.001 | [14] 0.013 | [15] 0.04 | [16] 0.029 | [17] -0.026 | [18] -0.092 | [19] 0.082 | [20] 0.036

PI4K2B (UniProt Q8TCG2)
Sequence of UniProt Q8TCG2 (Q8TCG2 whole entry, looked up): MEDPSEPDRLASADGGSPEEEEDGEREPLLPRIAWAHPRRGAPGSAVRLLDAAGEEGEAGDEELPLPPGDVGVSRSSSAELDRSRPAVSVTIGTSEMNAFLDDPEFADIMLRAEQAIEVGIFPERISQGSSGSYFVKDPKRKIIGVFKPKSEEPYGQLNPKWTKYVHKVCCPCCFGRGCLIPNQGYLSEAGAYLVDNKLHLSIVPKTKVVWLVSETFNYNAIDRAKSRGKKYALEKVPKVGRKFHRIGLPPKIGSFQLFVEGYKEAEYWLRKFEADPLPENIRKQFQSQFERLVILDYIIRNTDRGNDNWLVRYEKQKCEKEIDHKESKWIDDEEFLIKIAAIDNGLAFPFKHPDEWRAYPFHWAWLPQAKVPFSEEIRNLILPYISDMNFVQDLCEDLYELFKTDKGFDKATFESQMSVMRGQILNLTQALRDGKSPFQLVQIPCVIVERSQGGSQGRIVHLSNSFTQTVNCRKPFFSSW
inactive: [1] -0.263 | [2] 0.12 | [3] -0.04 | [4] -0.081 | [5] -0.057 | [6] 0.041 | [7] -0.005 | [8] -0.068 | [9] -0.011 | [10] 0.107 | [11] 0.009 | [12] 0.039 | [13] -0.203 | [14] 0.134 | [15] 0.143 | [16] 0.041 | [17] 0.019 | [18] -0.026 | [19] -0.017 | [20] 0.003

PHOSPHO2 (UniProt Q8TCD6)
inactive: [1] 0.053 | [2] -0.042 | [3] -0.026 | [4] -0.008 | [5] -0.008 | [6] -0.02 | [8] -0.013 | [9] -0.008 | [10] 0.016 | [11] -0.043 | [12] 0.015 | [13] -0.001 | [14] -0.063 | [15] -0.044 | [16] -0.009 | [17] -0.184 | [18] -0.045 | [19] -0.024 | [20] -0.002
active: [7] 0.356

PIKFYVE (UniProt Q9Y2I7)
Sequence of UniProt Q9Y2I7 (Q9Y2I7 whole entry, looked up): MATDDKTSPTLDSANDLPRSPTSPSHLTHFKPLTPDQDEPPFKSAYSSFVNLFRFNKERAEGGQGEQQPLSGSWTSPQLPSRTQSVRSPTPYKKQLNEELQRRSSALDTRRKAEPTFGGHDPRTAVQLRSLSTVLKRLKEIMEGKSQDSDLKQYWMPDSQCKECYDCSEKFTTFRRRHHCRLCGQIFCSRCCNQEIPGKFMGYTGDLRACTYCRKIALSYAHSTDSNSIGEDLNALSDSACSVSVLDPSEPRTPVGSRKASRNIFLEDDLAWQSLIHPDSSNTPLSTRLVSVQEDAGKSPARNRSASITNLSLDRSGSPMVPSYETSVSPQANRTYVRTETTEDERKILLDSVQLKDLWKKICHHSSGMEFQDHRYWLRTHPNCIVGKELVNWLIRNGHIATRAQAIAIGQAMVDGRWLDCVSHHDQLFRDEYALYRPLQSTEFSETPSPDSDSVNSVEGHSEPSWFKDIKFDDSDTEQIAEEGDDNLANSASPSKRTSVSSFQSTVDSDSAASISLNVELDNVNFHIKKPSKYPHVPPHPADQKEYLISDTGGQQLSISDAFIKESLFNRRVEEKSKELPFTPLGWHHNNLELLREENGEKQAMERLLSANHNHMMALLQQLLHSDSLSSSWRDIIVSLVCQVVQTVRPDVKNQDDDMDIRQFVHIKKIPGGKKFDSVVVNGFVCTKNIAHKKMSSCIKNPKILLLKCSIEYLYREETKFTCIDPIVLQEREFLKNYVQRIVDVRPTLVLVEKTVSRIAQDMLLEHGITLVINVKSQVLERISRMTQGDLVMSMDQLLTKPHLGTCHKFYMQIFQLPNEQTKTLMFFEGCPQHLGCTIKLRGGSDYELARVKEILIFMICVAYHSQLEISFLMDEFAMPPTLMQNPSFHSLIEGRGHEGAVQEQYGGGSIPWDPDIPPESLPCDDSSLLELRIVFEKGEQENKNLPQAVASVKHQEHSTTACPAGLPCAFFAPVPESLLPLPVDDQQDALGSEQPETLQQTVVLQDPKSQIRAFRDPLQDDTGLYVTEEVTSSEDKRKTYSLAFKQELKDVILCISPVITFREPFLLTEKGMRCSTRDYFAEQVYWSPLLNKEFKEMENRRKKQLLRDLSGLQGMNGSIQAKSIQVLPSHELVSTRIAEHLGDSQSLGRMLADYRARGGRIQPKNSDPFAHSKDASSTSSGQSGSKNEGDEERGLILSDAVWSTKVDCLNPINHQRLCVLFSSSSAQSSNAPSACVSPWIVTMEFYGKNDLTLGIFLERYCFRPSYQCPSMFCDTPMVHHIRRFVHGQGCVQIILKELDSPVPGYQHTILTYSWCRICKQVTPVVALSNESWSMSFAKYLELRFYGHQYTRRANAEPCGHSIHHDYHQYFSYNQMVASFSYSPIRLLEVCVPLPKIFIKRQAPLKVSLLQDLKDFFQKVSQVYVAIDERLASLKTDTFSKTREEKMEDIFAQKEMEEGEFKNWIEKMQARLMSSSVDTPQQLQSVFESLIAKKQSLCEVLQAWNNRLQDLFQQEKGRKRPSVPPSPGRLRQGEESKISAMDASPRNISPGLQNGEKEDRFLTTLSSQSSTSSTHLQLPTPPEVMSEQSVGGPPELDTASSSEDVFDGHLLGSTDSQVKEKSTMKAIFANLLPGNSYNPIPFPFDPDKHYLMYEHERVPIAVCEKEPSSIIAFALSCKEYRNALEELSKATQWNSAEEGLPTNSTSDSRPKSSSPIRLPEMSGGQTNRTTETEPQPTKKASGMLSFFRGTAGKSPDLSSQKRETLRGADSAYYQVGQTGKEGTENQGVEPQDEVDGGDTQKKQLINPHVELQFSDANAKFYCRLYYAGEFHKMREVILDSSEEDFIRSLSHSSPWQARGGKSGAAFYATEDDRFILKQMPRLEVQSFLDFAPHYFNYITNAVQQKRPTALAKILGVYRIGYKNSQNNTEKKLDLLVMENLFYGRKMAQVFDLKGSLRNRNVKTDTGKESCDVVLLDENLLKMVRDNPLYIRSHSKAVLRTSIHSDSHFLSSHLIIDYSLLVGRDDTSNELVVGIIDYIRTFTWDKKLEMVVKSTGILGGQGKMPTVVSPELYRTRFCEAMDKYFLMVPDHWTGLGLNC
inactive: [1] -0.049 | [2] -0.126 | [3] 0.032 | [4] 0.078 | [5] -0.031 | [6] 0.044 | [7] 0.088 | [8] 0.031 | [9] 0.004 | [10] -0.005 | [11] -0.039 | [12] -0.06 | [13] -0.002 | [14] -0.058 | [15] -0.013 | [16] 0.01 | [17] -0.014 | [18] 0.029 | [19] -0.053 | [20] 0.066

PHLDB1 (UniProt Q86UU1)
inactive: [1] -0.067 | [2] -0.1 | [3] -0.031 | [4] 0.023 | [5] 0.049 | [6] -0.041 | [7] -0.05 | [8] 0.009 | [9] -0.037 | [10] 0.017 | [11] -0.052 | [12] 0.034 | [13] -0.154 | [14] -0.06 | [15] -0.028 | [16] 0.073 | [17] -0.047 | [18] 0.076 | [19] -0.112 | [20] 0.031

QKI (UniProt Q96PU8)
Sequence of UniProt Q96PU8 (Q96PU8 whole entry, looked up): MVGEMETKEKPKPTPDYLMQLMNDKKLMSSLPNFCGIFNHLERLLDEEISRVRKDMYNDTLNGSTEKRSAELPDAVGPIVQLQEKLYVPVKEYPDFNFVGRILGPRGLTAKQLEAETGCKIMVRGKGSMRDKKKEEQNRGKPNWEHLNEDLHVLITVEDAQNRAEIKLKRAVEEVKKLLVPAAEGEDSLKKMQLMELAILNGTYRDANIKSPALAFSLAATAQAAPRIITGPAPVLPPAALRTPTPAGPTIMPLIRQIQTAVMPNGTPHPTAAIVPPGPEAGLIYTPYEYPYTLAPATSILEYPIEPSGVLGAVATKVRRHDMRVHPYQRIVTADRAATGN
active: [14] -0.212
inactive: [1] -0.058 | [2] -0.005 | [3] 0.024 | [4] 0.029 | [5] -0.02 | [6] 0.045 | [7] -0.206 | [8] 0.069 | [9] 0.009 | [10] 0.021 | [11] -0.002 | [12] 0.015 | [13] 0.047 | [15] -0.017 | [16] 0.163 | [17] -0.021 | [18] -0.043 | [19] -0.056 | [20] 0.155

PCBP2 isoform 3 (UniProt Q15366)
inactive: [1] 0.038 | [2] -0.074 | [3] 0.017 | [4] 0.006 | [5] -0.075 | [6] 0.049 | [7] -0.048 | [8] -0.001 | [9] -0.006 | [10] -0.009 | [11] -0.013 | [12] -0.008 | [13] 0.079 | [14] -0.005 | [15] -0.015 | [16] -0.023 | [17] 0.014 | [18] 0.012 | [19] 0.002 | [20] -0.042
